Results as given in the supplement of paper PMC10849652.
The full data set covers some 8,800 targets. This sample favours those with a hit. About 0.5% of all pairs of compound and target were hits.

Compound: NC(=O)c1cnc(N[C@@H]2CCCC[C@@H]2N)nc1Nc1cccc(-n2nccn2)c1
Experiment: log2 fold change, soluble protein after heating vs DMSO (PISA); higher = thermal stabilisation; K562 lysate, 10 uM; active = over 0.2 and 3.5 SD of the protein, either way, in both replicates (recomputed)
How it was run: (§1)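 A 30 min treatment with 10 μM compound was applied to crude K562 extract at 1 mg/mL protein in PBS pH 7.4 with 1 mM MgCl2. Heating for 3 min spanned 48°C-58°C, after which aliquots were pooled, adjusted to 0.5% NP-40 at 4°C and spun at 21,000xg for 90 min. TMTpro 16plex LC-MS/MS of the supernatant, with channel sums equalised, gave values recorded as log-two fold change in thermal stability against solvent controls, from duplicates.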

UniProt O75382, sequence (O75382 whole entry, looked up): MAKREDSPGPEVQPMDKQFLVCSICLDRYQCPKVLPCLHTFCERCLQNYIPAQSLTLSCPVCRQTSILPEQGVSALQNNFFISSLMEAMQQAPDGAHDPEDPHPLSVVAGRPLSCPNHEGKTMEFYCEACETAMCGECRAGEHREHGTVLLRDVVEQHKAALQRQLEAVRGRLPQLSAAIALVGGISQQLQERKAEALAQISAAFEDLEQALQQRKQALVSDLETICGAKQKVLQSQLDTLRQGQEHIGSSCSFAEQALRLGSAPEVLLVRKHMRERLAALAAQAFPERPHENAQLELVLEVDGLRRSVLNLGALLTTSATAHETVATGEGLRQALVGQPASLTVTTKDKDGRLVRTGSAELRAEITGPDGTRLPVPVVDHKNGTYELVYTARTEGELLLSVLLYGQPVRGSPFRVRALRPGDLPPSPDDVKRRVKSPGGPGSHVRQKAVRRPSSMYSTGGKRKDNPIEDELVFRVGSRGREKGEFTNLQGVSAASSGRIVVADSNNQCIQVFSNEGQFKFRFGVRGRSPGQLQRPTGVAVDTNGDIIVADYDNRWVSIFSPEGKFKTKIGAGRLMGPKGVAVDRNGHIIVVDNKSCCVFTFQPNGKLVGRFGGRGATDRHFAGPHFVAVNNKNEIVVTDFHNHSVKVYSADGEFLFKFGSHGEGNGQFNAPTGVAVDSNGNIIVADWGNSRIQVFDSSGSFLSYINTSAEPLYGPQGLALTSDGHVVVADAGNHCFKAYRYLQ
UniProt Q9NRX6, sequence (Q9NRX6 whole entry, looked up): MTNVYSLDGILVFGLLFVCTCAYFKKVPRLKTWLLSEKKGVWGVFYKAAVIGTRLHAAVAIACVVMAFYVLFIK
UniProt Q8NDZ6, sequence (Q8NDZ6 whole entry, looked up): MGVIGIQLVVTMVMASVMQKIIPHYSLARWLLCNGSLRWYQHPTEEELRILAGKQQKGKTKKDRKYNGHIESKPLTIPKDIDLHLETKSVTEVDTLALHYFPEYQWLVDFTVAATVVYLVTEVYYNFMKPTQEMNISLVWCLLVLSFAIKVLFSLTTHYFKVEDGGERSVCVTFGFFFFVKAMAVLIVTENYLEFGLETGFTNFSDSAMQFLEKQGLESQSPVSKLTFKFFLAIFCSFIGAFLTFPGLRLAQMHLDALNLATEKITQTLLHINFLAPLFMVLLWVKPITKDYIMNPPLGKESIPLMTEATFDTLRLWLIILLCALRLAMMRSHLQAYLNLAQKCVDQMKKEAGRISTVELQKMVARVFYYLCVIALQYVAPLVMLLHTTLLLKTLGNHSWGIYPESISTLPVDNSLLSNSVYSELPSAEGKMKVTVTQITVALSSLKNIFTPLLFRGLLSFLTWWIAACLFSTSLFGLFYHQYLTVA
UniProt Q96LJ8, sequence (Q96LJ8 whole entry, looked up): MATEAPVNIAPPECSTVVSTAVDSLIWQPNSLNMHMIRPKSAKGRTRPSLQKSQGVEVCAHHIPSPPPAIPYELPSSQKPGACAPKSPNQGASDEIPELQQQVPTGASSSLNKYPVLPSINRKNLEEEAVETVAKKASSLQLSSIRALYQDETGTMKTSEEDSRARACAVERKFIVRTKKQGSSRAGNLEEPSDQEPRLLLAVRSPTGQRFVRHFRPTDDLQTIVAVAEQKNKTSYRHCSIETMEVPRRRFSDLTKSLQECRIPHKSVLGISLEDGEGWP
UniProt Q53S58, sequence (Q53S58 whole entry, looked up): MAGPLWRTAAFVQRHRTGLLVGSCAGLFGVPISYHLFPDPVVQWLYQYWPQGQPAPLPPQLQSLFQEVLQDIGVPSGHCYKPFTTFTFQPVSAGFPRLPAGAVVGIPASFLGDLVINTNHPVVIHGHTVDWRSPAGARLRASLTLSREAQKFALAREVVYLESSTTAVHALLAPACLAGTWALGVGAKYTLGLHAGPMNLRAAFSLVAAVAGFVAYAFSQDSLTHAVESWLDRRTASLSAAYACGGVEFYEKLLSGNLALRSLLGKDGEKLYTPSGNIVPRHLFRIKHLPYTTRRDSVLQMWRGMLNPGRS
UniProt P10646, sequence (P10646 whole entry, looked up): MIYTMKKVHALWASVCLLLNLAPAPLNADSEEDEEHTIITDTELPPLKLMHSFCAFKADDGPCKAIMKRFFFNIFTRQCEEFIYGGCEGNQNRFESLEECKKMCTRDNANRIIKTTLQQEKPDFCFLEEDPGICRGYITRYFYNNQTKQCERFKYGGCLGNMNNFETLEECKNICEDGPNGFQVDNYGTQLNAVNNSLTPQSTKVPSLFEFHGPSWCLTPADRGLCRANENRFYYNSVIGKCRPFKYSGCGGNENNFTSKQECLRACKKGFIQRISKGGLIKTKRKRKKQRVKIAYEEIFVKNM
UniProt Q8TDI8, sequence (Q8TDI8 whole entry, looked up): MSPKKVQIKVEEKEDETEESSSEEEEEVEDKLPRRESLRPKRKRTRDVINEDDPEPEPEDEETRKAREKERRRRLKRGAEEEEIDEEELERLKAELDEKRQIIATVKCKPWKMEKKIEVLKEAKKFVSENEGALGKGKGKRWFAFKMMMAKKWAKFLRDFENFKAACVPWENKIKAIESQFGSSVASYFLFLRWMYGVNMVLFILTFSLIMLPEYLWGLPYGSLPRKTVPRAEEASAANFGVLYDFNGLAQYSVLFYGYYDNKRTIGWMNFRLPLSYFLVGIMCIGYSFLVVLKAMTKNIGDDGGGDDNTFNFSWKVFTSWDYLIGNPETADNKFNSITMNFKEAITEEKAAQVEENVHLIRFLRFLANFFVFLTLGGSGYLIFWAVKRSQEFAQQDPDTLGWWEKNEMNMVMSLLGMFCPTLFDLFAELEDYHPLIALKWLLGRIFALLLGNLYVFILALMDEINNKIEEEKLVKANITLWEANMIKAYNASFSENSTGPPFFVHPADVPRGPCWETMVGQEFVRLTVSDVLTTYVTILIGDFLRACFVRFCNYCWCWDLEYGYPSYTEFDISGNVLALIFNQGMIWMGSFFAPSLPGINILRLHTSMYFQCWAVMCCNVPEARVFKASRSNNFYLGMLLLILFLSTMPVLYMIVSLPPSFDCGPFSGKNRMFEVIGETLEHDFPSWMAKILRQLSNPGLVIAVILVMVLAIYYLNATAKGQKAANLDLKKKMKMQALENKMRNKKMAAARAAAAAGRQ
UniProt P06753, sequence (P06753 whole entry, looked up): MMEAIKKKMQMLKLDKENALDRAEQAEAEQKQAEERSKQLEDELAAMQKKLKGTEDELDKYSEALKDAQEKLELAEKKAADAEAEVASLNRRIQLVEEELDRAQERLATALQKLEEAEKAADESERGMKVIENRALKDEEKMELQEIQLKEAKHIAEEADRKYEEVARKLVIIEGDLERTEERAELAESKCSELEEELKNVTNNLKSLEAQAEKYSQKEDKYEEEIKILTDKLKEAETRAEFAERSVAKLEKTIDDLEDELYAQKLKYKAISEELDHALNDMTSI
UniProt P0C1Z6, sequence (P0C1Z6 whole entry, looked up): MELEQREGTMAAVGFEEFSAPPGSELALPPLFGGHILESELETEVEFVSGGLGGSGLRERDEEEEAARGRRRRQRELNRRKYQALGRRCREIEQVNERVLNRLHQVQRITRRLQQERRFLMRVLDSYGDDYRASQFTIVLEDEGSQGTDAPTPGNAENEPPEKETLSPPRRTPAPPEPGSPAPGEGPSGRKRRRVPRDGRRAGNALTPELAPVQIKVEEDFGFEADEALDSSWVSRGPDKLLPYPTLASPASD
UniProt P62328, sequence (P62328 whole entry, looked up): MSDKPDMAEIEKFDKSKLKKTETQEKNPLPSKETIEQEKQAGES
UniProt Q24JP5, sequence (Q24JP5 whole entry, looked up): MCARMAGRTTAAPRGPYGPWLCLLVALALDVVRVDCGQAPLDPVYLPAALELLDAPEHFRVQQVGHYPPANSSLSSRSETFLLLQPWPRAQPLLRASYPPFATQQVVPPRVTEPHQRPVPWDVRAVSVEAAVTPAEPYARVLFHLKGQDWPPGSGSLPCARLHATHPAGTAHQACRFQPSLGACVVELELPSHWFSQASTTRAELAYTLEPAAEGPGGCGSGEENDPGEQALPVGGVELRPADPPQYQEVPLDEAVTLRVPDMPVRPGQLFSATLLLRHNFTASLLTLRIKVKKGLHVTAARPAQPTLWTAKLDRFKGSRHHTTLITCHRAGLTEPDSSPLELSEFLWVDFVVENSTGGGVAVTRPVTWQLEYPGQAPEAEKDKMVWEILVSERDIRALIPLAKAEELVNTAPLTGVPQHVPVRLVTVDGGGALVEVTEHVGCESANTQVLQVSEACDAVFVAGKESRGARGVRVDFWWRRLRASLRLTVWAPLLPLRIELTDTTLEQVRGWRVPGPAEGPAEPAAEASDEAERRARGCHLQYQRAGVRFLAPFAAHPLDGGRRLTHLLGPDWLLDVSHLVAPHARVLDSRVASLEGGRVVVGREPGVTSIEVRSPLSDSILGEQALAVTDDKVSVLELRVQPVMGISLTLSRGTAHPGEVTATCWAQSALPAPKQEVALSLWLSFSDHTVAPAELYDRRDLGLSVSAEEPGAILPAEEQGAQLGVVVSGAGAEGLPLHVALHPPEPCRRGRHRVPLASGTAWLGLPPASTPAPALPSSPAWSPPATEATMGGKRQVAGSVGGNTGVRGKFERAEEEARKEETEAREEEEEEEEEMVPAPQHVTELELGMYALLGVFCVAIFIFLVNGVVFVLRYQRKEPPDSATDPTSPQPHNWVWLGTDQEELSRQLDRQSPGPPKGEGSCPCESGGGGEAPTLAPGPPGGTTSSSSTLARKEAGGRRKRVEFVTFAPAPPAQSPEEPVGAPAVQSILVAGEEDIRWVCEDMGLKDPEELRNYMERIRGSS
UniProt Q01664, sequence (Q01664 whole entry, looked up): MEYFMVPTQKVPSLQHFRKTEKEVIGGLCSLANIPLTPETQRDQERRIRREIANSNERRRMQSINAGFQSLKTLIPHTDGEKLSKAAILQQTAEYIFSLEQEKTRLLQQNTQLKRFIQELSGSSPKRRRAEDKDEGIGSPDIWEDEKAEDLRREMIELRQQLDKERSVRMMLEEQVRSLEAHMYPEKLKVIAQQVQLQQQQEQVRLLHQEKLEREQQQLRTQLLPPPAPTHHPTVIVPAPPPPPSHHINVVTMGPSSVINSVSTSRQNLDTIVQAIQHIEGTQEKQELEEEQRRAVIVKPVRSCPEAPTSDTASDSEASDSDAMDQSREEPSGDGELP

log2 fold change, inactive:
TNIK (UniProt C9J338) 0.015, TEC (UniProt P42680) -0.039, TMSB4X (UniProt P62328) -0.027, TFAP4 (UniProt Q01664) -0.218, TFPI (UniProt P10646) 0.035, TMC1 (UniProt Q8TDI8) -0.006, TMEM167B (UniProt Q9NRX6) 0.005, TUBB6 (UniProt K7ES63) 0.08, TCF20 (UniProt Q9UGU0) 0.11, UBXN10 (UniProt Q96LJ8) 0.078, THAP9 (UniProt Q9H5L6) 0.179, UBAP2L (UniProt F8W726) 0.099, TBC1D20 isoform 3 (UniProt Q96BZ9) -0.072, TRIM3 (UniProt O75382) 0.623, UCHL5 (UniProt Q5LJA9) 0.009, TNIK isoform 5 (UniProt Q9UKE5) 0.019, TFPT (UniProt P0C1Z6) 0.023, UBR4 isoform 4 (UniProt Q5T4S7) -0.078, TPM3 isoform 3 (UniProt P06753) 0.001, TMEM161B (UniProt Q8NDZ6) -0.005, UBN1 (UniProt Q9NPG3) 0.001, TMEM177 (UniProt Q53S58) 0.029, TMEM132A isoform 2 (UniProt Q24JP5) 0.724, TENM4 (UniProt Q6N022) -0.081, TUBB4A (UniProt M0QYM7) -0.048

Compound: NC1(c2ccc(-c3nc4ccn5c(=O)[nH]nc5c4cc3-c3ccccc3)cc2)CCC1
Experiment: as above
How it was run: as §1

log2 fold change, inactive:
TNIK (UniProt C9J338) -0.068, TMSB4X (UniProt P62328) 0, TRPM4 (UniProt Q8TD43) 0.089, TFAP4 (UniProt Q01664) -0.001, TFPI (UniProt P10646) 0.02, TTLL12 (UniProt V9GY16) 0.039, TMC1 (UniProt Q8TDI8) 0, TMEM167B (UniProt Q9NRX6) -0.019, TUBB6 (UniProt K7ES63) -0.008, TCF20 (UniProt Q9UGU0) 0.068, UBXN10 (UniProt Q96LJ8) 0.014, TPD52L2 isoform 3 (UniProt O43399) 0.074, TBC1D20 isoform 3 (UniProt Q96BZ9) -0.006, TRIM3 (UniProt O75382) 0.146, UCHL5 (UniProt Q5LJA9) 0.006, TFPT (UniProt P0C1Z6) -0.002, TXNRD2 isoform 3 (UniProt Q9NNW7) -0.228, UBR4 isoform 4 (UniProt Q5T4S7) 0.049, TCF3 isoform 2 (UniProt P15923) -0.068, TM2D3 (UniProt Q9BRN9) -0.09, TPM3 isoform 3 (UniProt P06753) -0.035, TMEM161B (UniProt Q8NDZ6) -0.064, TGFBR1 isoform 2 (UniProt P36897) -0.117, TMEM177 (UniProt Q53S58) 0.067, TMEM132A isoform 2 (UniProt Q24JP5) -0.014, TUBB4A (UniProt M0QYM7) 0.126
